Results on 14 compounds are retold here after PubChem BioAssay.

The source made the active and inactive calls.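 The calls were made as follows, unless noted: active = visually confirmed hit in the image check and inhibition above 20%; inconclusive = visually confirmed hit but inhibition not above 20%; inactive = no visual hit in the image check.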

The nature of assay [1]: inhibitors of TNFa-induced NFkB p65 translocation, primary screen, imaging, HUVEC, MLSMR starter and 10KST1 sets (AID 438;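 active = inhibition above 20% together with a positive visual image hit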;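 also: compound added about 3h40 before a 20 min TNFalpha stimulation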;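 as to inhibition: signal is the nuclear over cytoplasmic p65 intensity ratio per well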). To be noted: HUVEC TNFa-induced p65 nuclear translocation; cell count: measured here: nuclei count (cytotoxicity indicator), at 2.08 µM; inhibition: at 2 µM, stronger effect = higher value, 0% TNFa-plus-vehicle, 100% no-TNFa wells.
Assay [2] can be described thus: reduction of polyQ htt aggregates in cells – imaging, exon1htt(103Q)mCFP cells, high-content imaging, primary screen (AID 483;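 active = visual image review flags a hit and inhibition of aggregation exceeds 20%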;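 also: compound exposure lasted 3 days before fixation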;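 as to nuclei count: percent of the per-plate median nuclei count of sample wells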). The conditions noted are these: exon1htt(103Q)mCFP cell line, aggregate imaging, at 2 µM; inhibition of aggregation: stronger effect = higher value; nuclei count: measured here: cell count, toxicity.
Assay [3] is described as follows: endothelial E-selectin expression blockers – imaging, HUVEC, immunofluorescence, MLSMR starter and 10KST1 sets, primary screen (AID 487).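 As to inhibition: signal is fraction of cell area covered by stained E-selectin grains.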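 As to nuclei count: 100% = median nuclei count of all wells on the same plate.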 The conditions noted are these: HUVEC TNFalpha-induced E-selectin immunofluorescence imaging, at 2 µM; inhibition: stronger effect = higher value; nuclei count: measured here: cell number, toxicity.
Assay [4] concerns the target Voltage-gated potassium channel subunit beta-2 (Rattus norvegicus) (UniProt P62483). Description: inhibitors of rat Kvbeta2 reductase activity – biochemical, NADPH fluorescence, primary screen (AID 622;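 active = fluorescence slope higher than the sample average by over 3 SD, cut at about -0.22 in these data, passing the limit was not always enough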;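 also: slope of raw intensity against log time taken from 70 to 1610 s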). The conditions noted are these: recombinant KvBeta, 4-cyanobenzaldehyde reduction, at 10 µM, stronger effect = higher value.
The target is the same in assay [5]. Put plainly: enhancers of rat Kvbeta2 NADPH turnover – biochemical, NADPH fluorescence, primary screen (AID 623;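 active = NADPH fluorescence slope more negative than the mean of all samples by about 3 SD, 99.7% confidence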;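 also: fluorescence intensity change per second fitted from 20 to 320 s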). The conditions noted are these: Recombinant KvBeta, NADPH fluorescence decrease slope, 10 min; at 10 µM; stronger effect = lower value.
In assay [6] the target is Alpha-2C adrenergic receptor (Homo sapiens) (UniProt P18825). Put plainly: compounds altering alpha2C-coupled GIRK flux – cell-based, HEK293 alpha2C/GIRK1/2, thallium flux, primary screen (AID 624;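 active = fluorescence slope after compound addition differing from the mean of all screened samples at 99.7% confidence, in either direction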;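 also: slope of fluorescence ratio to pre-addition baseline per second over 15 to 24 s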). To be noted: thallium flux BTC fluorescence, at 10 µM, actives lie on both sides.
Sequence of Alpha-2C adrenergic receptor (Homo sapiens) (P18825 whole entry, looked up): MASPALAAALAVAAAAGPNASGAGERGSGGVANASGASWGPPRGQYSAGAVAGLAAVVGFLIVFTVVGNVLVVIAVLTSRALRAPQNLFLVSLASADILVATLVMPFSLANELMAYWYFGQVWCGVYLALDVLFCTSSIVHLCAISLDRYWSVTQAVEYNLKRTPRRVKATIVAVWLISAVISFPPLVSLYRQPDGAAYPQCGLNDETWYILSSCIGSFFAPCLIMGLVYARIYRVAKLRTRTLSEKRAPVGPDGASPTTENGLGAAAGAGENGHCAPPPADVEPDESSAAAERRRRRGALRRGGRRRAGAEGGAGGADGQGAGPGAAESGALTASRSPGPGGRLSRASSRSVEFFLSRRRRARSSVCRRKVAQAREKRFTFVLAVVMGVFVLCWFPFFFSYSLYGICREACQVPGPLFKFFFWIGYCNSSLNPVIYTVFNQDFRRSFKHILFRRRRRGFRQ
The nature of assay [7]: blockers of RIG-like receptor reporter activation – cell-based, Sendai virus stimulus, luciferase, 10K MLSCN set, TLR/RLR signaling modifier project, primary screen (AID 602276;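 active = inhibition at or above 50% at 10 µM; inactive = inhibition below 50%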;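 also: firefly luciferase from ISG56 promoter only with Renilla not read in this screen; 0% = Sendai virus plus DMSO and 100% = medium plus DMSO without virus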). The conditions noted are these: HEK293 RL24 IRF3 luciferase reporter, at 10 µM, stronger effect = higher value.
Assay [8] in a line: TLR3 IRF3 reporter activation blockers – cell-based, poly I:C stimulus, luciferase, 10K MLSCN set, primary screen (AID 602277;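 active = inhibition of the reporter signal at or above 50%; inactive = inhibition below 50%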). To be noted: HEK293-TLR3 RL24 IRF3 luciferase reporter, at 10 µM, stronger effect = higher value.

Sequence of Voltage-gated potassium channel subunit beta-2 (Rattus norvegicus) (P62483 whole entry, looked up): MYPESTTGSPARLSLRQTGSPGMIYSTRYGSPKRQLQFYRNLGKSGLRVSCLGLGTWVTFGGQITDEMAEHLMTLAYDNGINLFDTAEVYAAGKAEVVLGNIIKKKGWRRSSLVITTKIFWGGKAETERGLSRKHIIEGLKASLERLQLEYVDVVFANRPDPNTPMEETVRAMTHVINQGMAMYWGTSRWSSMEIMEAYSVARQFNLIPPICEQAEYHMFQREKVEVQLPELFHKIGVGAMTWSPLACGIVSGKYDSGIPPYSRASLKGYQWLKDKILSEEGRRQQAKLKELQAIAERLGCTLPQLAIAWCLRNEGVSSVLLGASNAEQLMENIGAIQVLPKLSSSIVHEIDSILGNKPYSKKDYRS

Turning to `COc1ccc(Cn2nnnc2C(c2cc3cc(C)cc(C)c3[nH]c2=O)N2CCOCC2)cc1` (centres undefined), the cell count in assay [1] was determined as 762. The inhibition in assay [1] was -12.9% (inactive); in assay [3] it was -9.5% (inactive); in assay [7], 13.8% (inactive); in assay [8], 24.9% (inactive). Further, the inhibition of aggregation in assay [2] is 33.9% (inactive). The nuclei count in assay [2] was 113%; in assay [3], 108%. For the same compound, in assay [4], the fluorescence slope is -0.51 (inactive). In addition, in assay [5], the NADPH fluorescence slope was -6.8e-05 (inactive). The slope in assay [6] was 0.00452 (inactive).
As for `Cc1oc(-c2ccccc2F)nc1CS(=O)(=O)CC(=O)N1CCN(Cc2ccccc2)CC1`, in assay [1], the cell count came to 853. Further, the inhibition in assay [1] was -4% (inactive); in assay [3], -96.8% (inactive); in assay [7], 6.04% (inactive); in assay [8] it was -4.63% (inactive). Further, the inhibition of aggregation in assay [2] was -23.9% (inactive). For the same compound, the nuclei count was 90.4% in assay [2] and 109% in assay [3]. Further, in assay [4], the fluorescence slope was -0.498 (inactive). Further, the NADPH fluorescence slope in assay [5] is -4.4e-05 (inactive). The slope in assay [6] was 0.00602 (inactive).
In the case of `Cn1c(-c2cc(Br)ccc2O)n[nH]c1=S`, in assay [1], the cell count worked out at 440. Moreover, the inhibition in assay [1] is 5.5% (inactive); in assay [3], -76.5% (inactive); in assay [7] it was -4.65% (inactive); in assay [8] it was -14.4% (inactive). The inhibition of aggregation in assay [2] was -2.6% (inactive). Moreover, the results for the nuclei count in assay [2] and in assay [3] were 109% and 118%, respectively. Besides, the fluorescence slope in assay [4] is -0.51 (inactive). For the same compound, in assay [5], the NADPH fluorescence slope is 4.9e-05 (inactive). The slope in assay [6] is 0.00989 (inactive).
`CC(=O)c1c(C)oc2ccc(NS(=O)(=O)c3ccc(O)c(C(=O)O)c3)cc12`: the cell count in assay [1] stood at 380. Besides, the inhibition in assay [1] was 8.9% (inactive); in assay [3], -5.6% (inactive); in assay [7], 7.79% (inactive); in assay [8], 19.3% (inactive). Besides, in assay [2], the inhibition of aggregation was -7.5% (inactive). The nuclei count in assay [2] amounted to 108%; in assay [3] it was 112%. Further, in assay [4], the fluorescence slope is -0.576 (inactive). In addition, in assay [5], the NADPH fluorescence slope was -2.5e-05 (inactive). The slope in assay [6] is 0.00663 (inactive).
For `Cc1ccc(O)c(-c2cc3ccccc3[nH]2)c1`, the cell count in assay [1] turned out to be 616. The inhibition in assay [1] was -4.8% (inactive); in assay [3], -37.9% (inactive); in assay [7], -4.2% (inactive); in assay [8], -87.3% (inactive). Further, the inhibition of aggregation in assay [2] was 20% (inactive). For the same compound, the nuclei count in assay [2] is 98.8%; in assay [3] it was 109%. Moreover, the fluorescence slope in assay [4] was -0.46 (inactive). The NADPH fluorescence slope in assay [5] was -3.3e-05 (inactive). In addition, the slope in assay [6] was 0.00556 (inactive).
With `Cc1cc(C(=O)NCCN2CCN(c3cccc(Cl)c3)CC2)n(-c2ccccc2)n1`, the cell count in assay [1] was found to be 647. Besides, the inhibition was 5.5% (inactive) in assay [1], -50.5% (inactive) in assay [3], 16.7% (inactive) in assay [7] and 35% (inactive) in assay [8]. Moreover, in assay [2], the inhibition of aggregation is -25.2% (inactive). Further, the nuclei count amounted to 78.7% in assay [2] and 108% in assay [3]. Besides, the fluorescence slope in assay [4] is -0.531 (inactive). In assay [5], the NADPH fluorescence slope is -2.8e-05 (inactive). The slope in assay [6] is 0.00538 (inactive).
For `COc1cccc2cc(C(=O)OC3CCN(C)CC3)c(=O)oc12`, the cell count in assay [1] was found to be 532. Further, the inhibition in assay [1] is -6.1% (inactive); in assay [3], -56% (inactive); in assay [7], 6.92% (inactive); in assay [8] it was 31.8% (inactive). In assay [2], the inhibition of aggregation is 38.8% (inactive). In addition, the nuclei count in assay [2] was determined as 77.9%; in assay [3], 110%. Further, in assay [4], the fluorescence slope is -0.605 (inactive). Further, in assay [5], the NADPH fluorescence slope was -2.6e-06 (inactive). Besides, the slope in assay [6] was 0.00643 (inactive).
As to `COc1cc2c3c(c1)/C(=C1/SC(NC(C)=O)=NC1=O)C(=O)N3C(C)(C)C=C2C`, the cell count in assay [1] was found to be 381. For the same compound, the inhibition in assay [1] is -2% (inactive); in assay [3], -35.9% (inactive); in assay [7], 18% (inactive); in assay [8] it was 16.3% (inactive). Also, in assay [2], the inhibition of aggregation is 7.7% (inactive). In addition, the nuclei count in assay [2] worked out at 91.9%; in assay [3], 91%. For the same compound, the fluorescence slope in assay [4] is -0.467 (inactive). Besides, in assay [5], the NADPH fluorescence slope was -2e-05 (inactive). Moreover, the slope in assay [6] is 0.00288 (inactive).
For `CCC(C)C(=O)Nc1nc2c(s1)C(=O)CC(C)(C)C2` (centres undefined), the cell count in assay [1] stood at 612. The inhibition in assay [1] is 6.9% (inactive); in assay [3], -8.8% (inactive); in assay [7], -7.18% (inactive); in assay [8], -6.11% (inactive). Further, the inhibition of aggregation in assay [2] was -4.2% (inactive). Also, the nuclei count turned out to be 102% in assay [2] and 115% in assay [3]. Moreover, the fluorescence slope in assay [4] is -0.553 (inactive). Moreover, the NADPH fluorescence slope in assay [5] was -2.6e-05 (inactive). Moreover, the slope in assay [6] was 0.00723 (inactive).
In the case of `CCOC(=O)c1cc2cc(F)ccc2nc1C`, the cell count in assay [1] amounted to 646. Besides, the inhibition in assay [1] was 4.9% (inactive); in assay [3], -7% (inactive); in assay [7] it was -17.9% (inactive); in assay [8], -45.1% (inactive). Moreover, the inhibition of aggregation in assay [2] was 13.9% (inactive). In addition, the nuclei count amounted to 106% in assay [2] and 118% in assay [3]. In addition, in assay [4], the fluorescence slope is -0.612 (inactive). Further, the NADPH fluorescence slope in assay [5] is -2.7e-05 (inactive). Also, the slope in assay [6] is 0.00327 (inactive).
As to `Cc1ccc(C(=O)CC2(O)C(=O)N(CN3CCOCC3)c3ccccc32)cc1` (centres undefined), the cell count in assay [1] was determined as 396. Moreover, the inhibition was -8.1% (inactive) in assay [1], -52.9% (inactive) in assay [3], -4.62% (inactive) in assay [7] and 5.37% (inactive) in assay [8]. For the same compound, the inhibition of aggregation in assay [2] was -5.7% (inactive). The nuclei count is 103% in assay [2] and 99.1% in assay [3]. Further, the fluorescence slope in assay [4] was -0.367 (inactive). Further, the NADPH fluorescence slope in assay [5] is 8.1e-06 (inactive). Further, the slope in assay [6] is 0.00346 (inactive).
As for `C=CCn1c(SCC(=O)C(C)(C)C)nnc1-c1ccccn1`, the cell count in assay [1] is 583. In addition, the inhibition in assay [1] is -3.4% (inactive); in assay [3] it was 9.2% (inactive); in assay [7], 12.5% (inactive); in assay [8] it was 18.5% (inactive). Moreover, the inhibition of aggregation in assay [2] was 16.4% (inactive). For the same compound, the figures for the nuclei count in assay [2] and in assay [3] were 83.3% and 90.9%, respectively. Besides, the fluorescence slope in assay [4] was -0.291 (inactive). Further, the NADPH fluorescence slope in assay [5] is -5.6e-05 (inactive). For the same compound, the slope in assay [6] is 0.00526 (inactive).
For `O=c1c2cc(Cl)ccc2[nH]c(=S)n1Cc1ccco1`, the cell count in assay [1] amounted to 439. Also, the inhibition in assay [1] is 5.3% (inactive); in assay [3], -36.1% (inactive); in assay [7], 9.24% (inactive); in assay [8], 20.2% (inactive). Also, in assay [2], the inhibition of aggregation is 13.5% (inactive). In addition, the nuclei count in assay [2] is 89.7%; in assay [3], 102%. For the same compound, in assay [4], the fluorescence slope is -0.597 (inactive). The NADPH fluorescence slope in assay [5] was -4.8e-05 (inactive). Moreover, the slope in assay [6] is 0.00334 (inactive).
For `COCCNS(=O)(=O)c1cc(F)ccc1OC`, in assay [1], the cell count stood at 782. The inhibition is -6.6% (inactive) in assay [1], -62.4% (inactive) in assay [3], -4.54% (inactive) in assay [7] and 25.9% (inactive) in assay [8]. For the same compound, the inhibition of aggregation in assay [2] was -2.8% (inactive). Moreover, the figures for the nuclei count in assay [2] and in assay [3] were 113% and 111%, respectively. Also, the fluorescence slope in assay [4] is -0.481 (inactive). In assay [5], the NADPH fluorescence slope was -3.4e-05 (inactive). The slope in assay [6] is 0.00632 (inactive).
